Only some compounds are listed: those with a hit (about 4.7% of all), similar ones and a draw of the others.
D1 antagonist = Antagonist of Human D 1 Dopamine Receptor: qHTS. D(1A) dopamine receptor (Homo sapiens), P21728. HEK293 TREx D1 cells, calcium flux, dopamine EC80; active compounds read low. activity change, negative = inhibition, % at 10 µM. 360,000 compounds, 3.2% hits; in the data active = activity change below about -30%; note: % is set by controls: 0 for no effect and ±100 for the full control effect
Target sequence (P21728 whole entry, looked up): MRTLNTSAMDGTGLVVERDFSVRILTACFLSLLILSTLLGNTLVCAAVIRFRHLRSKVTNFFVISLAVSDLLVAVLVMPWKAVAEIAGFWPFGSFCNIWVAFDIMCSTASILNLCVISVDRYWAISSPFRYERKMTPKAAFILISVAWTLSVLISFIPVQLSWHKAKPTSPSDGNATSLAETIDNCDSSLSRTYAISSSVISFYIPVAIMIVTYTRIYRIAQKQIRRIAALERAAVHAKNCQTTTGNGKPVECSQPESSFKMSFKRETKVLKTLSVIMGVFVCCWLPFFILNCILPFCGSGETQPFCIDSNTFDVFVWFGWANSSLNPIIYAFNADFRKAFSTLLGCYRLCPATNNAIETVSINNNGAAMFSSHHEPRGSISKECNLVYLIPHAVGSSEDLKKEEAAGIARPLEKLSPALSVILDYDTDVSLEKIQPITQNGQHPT
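Compound effects on dopamine-evoked calcium signalling were measured in tetracycline-induced HEK293 Trex D1 cells. Dopamine at EC80 followed a 180 s compound pre-read, and fluorescence was tracked kinetically for 180 s more.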
D1 PAM = Potentiators of Human D1 Dopamine Receptor: qHTS. D(1A) dopamine receptor (Homo sapiens), P21728. HEK293 TREx D1 cells, calcium flux, dopamine EC20 potentiation. potentiation, % at 10 µM. 360,000 compounds, 0.036% hits. AID 504651, 2011; in the data active = potentiation above about 30%; note: 0% is about no effect
TRHR PAM = qHTS for Small Molecule Agonists and Allosteric Enhancers of Human TRH Receptor: Primary Screen for Enhancers; Thyrotropin-releasing hormone receptor (Homo sapiens), P34981; TRHR cells, fluo-8 calcium fluorescence, EC20 TRH enhancement; enhancement, % at 2 µM; 360,000 compounds, 0.66% hits; AID 493056, 2011; in the data active = enhancement above about 30%; note: 0% is about no effect
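TRHR-expressing cells loaded with fluo-8 calcium dye were read kinetically (ex 480/em 530) during compound addition, then stimulated with an EC20 of TRH (10 nM final). Enhancement of the Gq-mediated intracellular calcium response was scored.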
D1 ag = Allosteric Agonists of the Human D1 Dopamine Receptor: qHTS | D(1A) dopamine receptor (Homo sapiens), P21728 | HEK293 T-REx D1 cells, calcium flux, agonist mode | activation, % at 2 µM | 360,000 compounds, 1% hits | AID 504660, 2011; note: 0% is about no effect
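Agonism was scored from calcium flux recorded over 180 s (1 read/s) after pintool compound addition, following a 10-cycle baseline. Cells were inducible force-coupled HEK293 TREx D1, plated overnight at 30 C and loaded with no-wash calcium dye.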
TRHR agonist = qHTS for Small Molecule Agonists and Allosteric Enhancers of Human TRH Receptor: Primary Screen for Agonists; Thyrotropin-releasing hormone receptor (Homo sapiens), P34981; TRHR cells, calcium flux fluo-8, FDSS agonist mode; activation, % at 2 µM; 360,000 compounds, 0.18% hits; note: 0% is about no effect
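In this calcium-flux screen, cells bearing human TRHR are dye-loaded with fluo-8, baselined for 10 cycles, then exposed to library compounds; positive kinetic calcium responses during the agonist phase mark hits, with TRH as control.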
* = called active by the depositor. Cut-off read from the data, not from the text of the source, unless noted: active = activation above about 30%; inactive = the rest.

SMILES | D1 antagonist | D1 PAM | TRHR PAM | D1 ag | TRHR agonist
Fc1ccccc1C(NCCc1ccc(Cl)cc1)c1nnc(-c2ccccc2)o1 (configuration not stated) | -9 | 0 | -3 | 13 | 3
COc1cccc(C(=O)C2CCCN(Cc3cccn3-c3ccccn3)C2)c1 (configuration not stated) | -32* | -6 | -1 | 26 | 0
COc1ccc(N2CCN(CC(O)COCCOc3ccc(Br)cc3)CC2)cc1 (configuration not stated) | -24 | -10 | 16 | 29 | 2
CC(=O)N(C1=C(O)c2ccccc2C(=O)C1=O)C1CCCCC1 | -38* | -1 | -9 | 0 | 0
COc1ccc(C(=O)c2sc3nc(-c4ccc(C)cc4)cc(C(F)(F)F)c3c2N)cc1 | -4 | -5 | -5 | 90* | 7
CC1OC(O[C@H]2CC[C@]3(C)C4C=C[C@]56OC[C@@]7(CC[C@@H](C)[C@H](C)C75)[C@H](O)C[C@@]6(C)[C@]4(C)CC[C@H]3C2(C)C)C(OC2OC(CO)C(O)C(O)C2OC2OCC(O)C(O)C2O)C(O)C1O (some centres not stated) | 41 | 14 | -22 | 244* | 48*
CC(=O)N1CCSc2ccc(S(=O)(=O)NCc3ccccc3)cc21 | 4 | -7 | 1 | 13 | 0
O=S1(=O)c2ccccc2N(Cc2ccc(Cl)cc2)c2ccccc21 | 3 | -4 | 8 | 32* | -1
CCc1ccccc1NC(=O)Nc1ccc2c(c1)N(CC)C(=O)c1ccccc1S2 | 4 | -1 | -1 | 3 | 0
O=C(Nc1cccnc1)C1COc2ccccc2O1 (configuration not stated) | -8 | -8 | 10 | 6 | -1
CN(C)CCCN(Cc1ccccc1)C(=S)Nc1ccc(SC(F)F)cc1 | -9 | -12 | 1 | 32* | 3
CCn1nnc2cc(C(=O)Nc3cccc(Cl)c3)ccc21 | -15 | -4 | 2 | 2 | 0
O=C(NCCC1=CCCCC1)c1ccc2c(=O)n3nc(Nc4ccccc4)sc3nc2c1 | -7 | 1 | -2 | 2 | 1
O=C(Nc1ccc(F)c(Cl)c1)C1CC(=O)N(Cc2ccco2)C1 (configuration not stated) | -43* | 10 | 5 | 2 | 0
COc1ccc(NC(=S)N2CCN(C(=O)c3ccco3)CC2)c(OC)c1 | -68* | -7 | -3 | 2 | 1
Cc1nccn1CC(=O)O | -10 | 12 | -3 | 2 | 0
CC(=O)Nc1ccc(C(=O)OCC(=O)c2ccc(S(=O)(=O)N3CCCCC3)cc2)cc1 | 1 | 1 | 1 | 5 | 0
CC(=O)c1cc2c(cc1NC(=O)c1cnn(-c3ccc(C)cc3)c1-n1cccc1)OCO2 | -4 | 0 | 11 | 0 | 1
N#CC1=C2SCC(O)(c3ccccc3)N2C(=O)CC1c1cccs1 (configuration not stated) | -28 | -9 | 3 | 63* | 3
Cc1ccc(-c2csc3nc(CN(C)Cc4ccccc4)[nH]c(=O)c23)cc1 | -36* | -12 | -10 | 7 | 2
CCOC(=O)c1cc(C)n(CC2CCC(C(=O)Nc3cccc(C(C)=O)c3)CC2)c1C (configuration not stated) | -4 | 0 | 4 | -1 | 1
COc1cc(C(CCN2CCN(c3ccccc3)CC2)c2c(OC)cc(OC)c3c(C)cc(=O)oc23)cc(OC)c1OC (configuration not stated) | -81* | -13 | 0 | 0 | 0
CC1CN(C(=S)Nc2ccccc2C(F)(F)F)CC(C)O1 (configuration not stated) | -34* | -1 | 4 | 2 | 0
CCOc1ccc(NC(=O)CC2C(=O)N(c3ccc(C)cc3)C(=O)N2Cc2ccc(OC)cc2)cc1 (configuration not stated) | -3 | 1 | 45* | 0 | 0
O=C(c1cc(-c2ccccc2Cl)nc2ccccc12)N1CCC1 | 36 | 1 | 5 | 2 | -1
SMILES | D1 antagonist | D1 PAM | TRHR PAM | D1 ag | TRHR agonist
Cc1cccc(OCCSc2nnc(-c3cccs3)o2)c1 | -18 | 1 | -2 | 44* | -1
COc1ccc(-n2nc(C(=O)O)c3csc(N)c3c2=O)cc1 | 4 | 4 | 2 | 1 | -1
CC(=O)NC(=O)c1nnn(Cc2ccccc2)c1NC(C)=O | 13 | -12 | 34* | 1 | 0
CCOc1ccc(N(CC)S(=O)(=O)c2cc(Br)cc3c2N(C(C)=O)C(C)C3)cc1 (configuration not stated) | -8 | 1 | -5 | 0 | 0
COc1ccc(CC(=O)Oc2ccccc2C)cc1 | -1 | -5 | 0 | 7 | -2
O=C(CSc1ncnc2c1cnn2CCO)Nc1cccc(C(F)(F)F)c1 | 7 | -6 | 31* | 26 | 0
COC(CNC(=O)C(=O)NCC1CCCN1S(=O)(=O)c1cccs1)OC (configuration not stated) | 7 | 6 | -4 | 2 | 1
Cc1ccc(C(=O)COC(=O)CN2C(=O)C3C4CCC(C4)C3C2=O)cc1[N+](=O)[O-] (configuration not stated) | -24 | -3 | -3 | 8 | 0
COc1cc(C)nc(N(C)C(C)=O)n1 | -34* | 4 | 0 | 3 | 1
O=C(Cn1cc(C(F)(F)F)ccc1=O)N1CCc2ccccc2C1 | -1 | 5 | 7 | 4 | 0
COc1ccc(CC(=O)NNC(=O)CCc2ccccc2)cc1OC | -34* | -5 | 17 | 4 | 0
Cc1coc2c(C)c3oc(=O)c(CCC(=O)N4CCC(C(=O)NCCCC(=O)O)(c5ccccc5)CC4)c(C)c3cc12 | 1 | 1 | 15 | 1 | -1
COc1ccc(S(=O)(=O)NCCS(=O)(=O)N2CCN(c3ccccc3F)CC2)cc1 | -38* | -1 | -1 | 8 | -1
O=C(CN(c1ccccc1)S(=O)(=O)c1ccccc1)NCCSc1nc2ccccc2s1 | -63* | 1 | -6 | 8 | 1
CCCCN1C2CCCC1CC(NC(=O)C1CCCCC1)C2 (configuration not stated) | -55* | -3 | 2 | 1 | 0
COc1ccc(CCn2c(N)cc(=O)[nH]c2=O)cc1OC | -48* | -7 | 7 | 1 | 0
O=C(CN(c1ccccn1)S(=O)(=O)c1ccccc1)Nc1ccccc1 | -5 | -2 | 39* | 3 | 1
COc1ccc(CC(=O)Nc2sc3c(c2C(=O)Nc2c(C)cccc2C)CCCCC3)cc1 | 10 | -2 | 2 | 0 | 1
O=C(c1cccc(Cl)c1)n1nc(-c2cccnc2)nc1NCc1ccccc1 | 2 | -1 | 4 | -2 | 0
Cc1ccc(S(=O)(=O)NCC(=O)N(CC(=O)NCc2ccco2)C2CCCC2)cc1 | -38* | -6 | -1 | 1 | 0

Compound activity from PubChem BioAssay.
